Among the test systems are NCI-H23 lung; NCI-H226 lung; NCI-H322M lung; HOP-62 NSCLC; NCI-H460 lung; HOP-92 NSCLC; NCI-H522 lung; A549/ATCC NSCLC; 786-0 renal; COLO 205 colon.
What all share (test): NCI-60 one-dose screen, 48 h (100 = growth as untreated, 0 = no growth, -100 = all killed)
Holding throughout (settings): 10 µM unless noted

Among the data in PubChem BioAssay (NCI) are growth values, retold here.

The panel holds about 83,000 compounds, 20% with a hit somewhere; the sample as a whole holds those more often.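 Results are percent growth after 48 hours of single-concentration exposure. 100 means growth as in untreated cells, lower positive values show inhibition; negative values down to -100 show cell death.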 Values without a mark were called inactive. The source made the active and inactive calls. Rule for the calls: active = growth percent below 10; inactive = the rest.

In the case of `N#CC1=C(N)Oc2c(ccc3ccccc23)C1c1cccs1` (stereo not given), the growth is 18% with NCI-H23 lung; 40.9% with NCI-H226 lung; 39.1% in the test on NCI-H322M lung; 25.5% with HOP-62 NSCLC; 0.254% (active) in the test with NCI-H460 lung; 35.5% with HOP-92 NSCLC. Moreover, the growth was -0.254% (active) in the test on NCI-H522 lung, 22.5% in the test on A549/ATCC NSCLC, 31.9% in the test with 786-0 renal and -54.9% (active) in the test with COLO 205 colon.
On to `CCN(CC)CCCC(C)Nc1ccnc2c(OC)cccc12` (stereo not given), for which the growth in the test with NCI-H23 lung was 106%; in the test on NCI-H226 lung, 111%; with NCI-H322M lung, 141%; in the test with HOP-62 NSCLC, 108%; in the test on NCI-H460 lung it was 125%; in the test with HOP-92 NSCLC, 130%. Moreover, the growth was 104% with NCI-H522 lung, 106% with A549/ATCC NSCLC, 113% in the test on 786-0 renal and 114% in the test on COLO 205 colon.
Consider `COc1c(Cl)cc(Cl)cc1Cl`, for which the growth in the test on NCI-H23 lung was 108%; in the test on NCI-H226 lung it was 110%; in the test on NCI-H322M lung it was 129%; in the test on HOP-62 NSCLC it was 97.5%; in the test with NCI-H460 lung, 97.8%; with HOP-92 NSCLC, 116%. For the same compound, the growth in the test with NCI-H522 lung is 103%; in the test on A549/ATCC NSCLC it was 116%; in the test on 786-0 renal, 112%; with COLO 205 colon, 116%.
As for `O=S(=O)(Nc1ccc(F)c(Cl)c1)c1ccc(-c2cnc(C3CC3)o2)cc1`, the growth was 24.8% in the test on NCI-H23 lung; 47.1% with NCI-H226 lung; 45.7% in the test with NCI-H322M lung; 33.1% in the test with HOP-62 NSCLC; 10.5% with NCI-H460 lung; 42% in the test on HOP-92 NSCLC. Moreover, the growth was -11.5% (active) with NCI-H522 lung, 21.4% with A549/ATCC NSCLC, 43.2% in the test with 786-0 renal and -6.19% (active) in the test with COLO 205 colon.
In the case of `CSc1ncnc2c1ncn2C1CCCO1` (stereo not given), the growth was 96.1% in the test with NCI-H23 lung; 90.1% in the test with NCI-H226 lung; 90.9% in the test with NCI-H322M lung; 99.7% in the test with HOP-62 NSCLC; 105% with NCI-H460 lung; 141% in the test on HOP-92 NSCLC. Besides, the growth with NCI-H522 lung was 121%; in the test on A549/ATCC NSCLC, 106%; with 786-0 renal, 104%; in the test on COLO 205 colon it was 119%.
For the compound `Nc1nc(SCc2ccccc2)c2ncn(C3CCCC3)c2n1`, the growth in the test with NCI-H23 lung is 85.7%; with NCI-H226 lung, 110%; in the test on NCI-H322M lung, 103%; with HOP-62 NSCLC, 107%; in the test on NCI-H460 lung it was 98.8%; with HOP-92 NSCLC it was 106%. In addition, the growth in the test on NCI-H522 lung was 76.8%; in the test with A549/ATCC NSCLC, 107%; in the test with 786-0 renal, 98.8%; with COLO 205 colon, 116%.
On to `COc1cc(C#N)cc(OC)c1OCCN(CCOc1c(OC)cc(C#N)cc1OC)S(=O)(=O)c1ccc(C)cc1`, for which the growth in the test with NCI-H23 lung is 96%; in the test on NCI-H226 lung, 104%; with NCI-H322M lung it was 91.6%; in the test with HOP-62 NSCLC it was 100%; in the test with NCI-H460 lung, 112%; with HOP-92 NSCLC it was 88.5%. In addition, the growth in the test with NCI-H522 lung is 95.1%; with A549/ATCC NSCLC it was 100%; with 786-0 renal, 92.7%; with COLO 205 colon, 113%.
Turning to `NC(N)=Nc1ccc(S(=O)(=O)O)cc1`, the growth was 102% in the test on NCI-H23 lung; 105% with NCI-H226 lung; 114% in the test with NCI-H322M lung; 106% in the test with HOP-62 NSCLC; 109% with NCI-H460 lung; 84.3% in the test with HOP-92 NSCLC. Further, the growth in the test with NCI-H522 lung is 79.3%; with A549/ATCC NSCLC, 106%; in the test on 786-0 renal, 98.3%; in the test on COLO 205 colon, 109%.
Turning to `COc1cccc(-c2cn3c(ccc4ccccc43)n2)c1`, the growth was 49.8% in the test on NCI-H23 lung; 43.9% with NCI-H226 lung; 56.4% with NCI-H322M lung; 25.8% in the test on HOP-62 NSCLC; 17.8% in the test on NCI-H460 lung; 64.2% in the test on HOP-92 NSCLC. Besides, the growth in the test with NCI-H522 lung was 15.9%; in the test with A549/ATCC NSCLC it was 55%; in the test on 786-0 renal, 44.4%; in the test on COLO 205 colon, 11.4%.
Regarding `CCN(CC)CC(O)c1cc(-c2ccc(Cl)cc2)nc2c(C)c(Cl)ccc12` (stereo not given), the growth was -89.3% (active) in the test on NCI-H23 lung; -15.8% (active) with NCI-H226 lung; -82.5% (active) with NCI-H322M lung; -100% (active) in the test with HOP-62 NSCLC; -86% (active) in the test on NCI-H460 lung; -46.8% (active) in the test on HOP-92 NSCLC. Moreover, the growth was -76% (active) in the test on NCI-H522 lung, -85.8% (active) with A549/ATCC NSCLC, -95.9% (active) in the test on 786-0 renal and -100% (active) in the test on COLO 205 colon.
Consider `CC1(C)OCC2OC3(C(=O)O)OC(C)(C)OC3C2O1` (stereo not given), for which the growth with NCI-H23 lung is 102%; with NCI-H226 lung, 106%; with NCI-H322M lung, 93%; in the test with HOP-62 NSCLC it was 101%; in the test with NCI-H460 lung, 110%; with HOP-92 NSCLC, 116%. In addition, the growth with NCI-H522 lung is 84.6%; in the test on A549/ATCC NSCLC it was 98.1%; with 786-0 renal it was 103%; in the test with COLO 205 colon, 106%.
As for `O=C(CO[N+](=O)[O-])Nc1ccc(C(=O)/C=C/c2ccc3c(c2)OCO3)cc1`, the growth in the test with NCI-H23 lung was 58.1%; in the test on NCI-H226 lung, 107%; with NCI-H322M lung it was 108%; with HOP-62 NSCLC, 112%; in the test with NCI-H460 lung, 108%; in the test with HOP-92 NSCLC, 77.3%. Also, the growth was 97.6% with NCI-H522 lung, 88.9% in the test with A549/ATCC NSCLC, 109% with 786-0 renal and 113% in the test with COLO 205 colon.
For the compound `O=C(O)c1ccc(=O)[nH]n1`, the growth in the test with NCI-H23 lung is 103%; with NCI-H226 lung it was 107%; with NCI-H322M lung it was 117%; in the test on HOP-62 NSCLC it was 111%; in the test on NCI-H460 lung, 112%; with HOP-92 NSCLC, 87.9%. Besides, the growth with NCI-H522 lung was 106%; in the test with A549/ATCC NSCLC, 116%; in the test with 786-0 renal it was 116%; with COLO 205 colon, 111%.
Take `ClC1=C2NC=NC2n2c(nnc2-c2ccc(Cl)cc2)N1` (stereo not given): the growth with NCI-H23 lung was 107%; in the test with NCI-H226 lung it was 96.2%; with NCI-H322M lung, 110%; with HOP-62 NSCLC, 98.7%; with NCI-H460 lung, 106%; in the test with HOP-92 NSCLC, 109%. Moreover, the growth in the test on NCI-H522 lung was 73.2%; in the test on A549/ATCC NSCLC it was 81.4%; in the test on 786-0 renal it was 97.2%; in the test with COLO 205 colon it was 89.8%.
`CC/C=C\C[C@H](F)C/C=C1/C(=O)C=C[C@@H]1C/C=C\CCCC(=O)OC`: the growth in the test on NCI-H23 lung is -12.6% (active); with NCI-H226 lung it was 25.4%; in the test with NCI-H322M lung, 45.5%; in the test with HOP-62 NSCLC, -25.8% (active); in the test on NCI-H460 lung, 1.34% (active); in the test on HOP-92 NSCLC, 68.9%. Besides, the growth is -26.8% (active) in the test on NCI-H522 lung, 24.3% in the test on A549/ATCC NSCLC, 5.15% (active) in the test on 786-0 renal and -28.1% (active) with COLO 205 colon.
For the compound `CCN(CC)CCCCNc1ccc(NCCCCN(CC)CC)c2c1C(=O)c1ccccc1C2=O`, the growth in the test with NCI-H23 lung is 77.5%; in the test on NCI-H226 lung, 113%; in the test with NCI-H322M lung it was 110%; with HOP-62 NSCLC it was 101%; in the test with NCI-H460 lung it was 57.4%; in the test on HOP-92 NSCLC, 55.5%. Moreover, the growth in the test with NCI-H522 lung is 96.6%; in the test on A549/ATCC NSCLC, 56.6%; with 786-0 renal, 82%; in the test with COLO 205 colon, 76.1%.
Regarding `CC1=NNC(=O)C1C` (stereo not given), the growth is 100% in the test with NCI-H23 lung; 93.5% in the test with NCI-H226 lung; 585% in the test with NCI-H322M lung; 87.4% with HOP-62 NSCLC; 114% in the test with NCI-H460 lung; 102% with HOP-92 NSCLC. Also, the growth in the test on NCI-H522 lung was 85.9%; in the test with A549/ATCC NSCLC, 98.6%; in the test on 786-0 renal it was 103%; with COLO 205 colon, 110%.
As for `CC(C)c1c(C(=O)Nc2ccccc2)c(-c2ccccc2)c(-c2ccc(F)cc2)n1CC[C@@H]1CC=CC(=O)O1`, the growth in the test on NCI-H23 lung was 1.14% (active); with NCI-H226 lung it was 39.7%; in the test with NCI-H322M lung, 58.6%; with HOP-62 NSCLC, 12.4%; in the test with NCI-H460 lung, 5.24% (active); with HOP-92 NSCLC, -24.5% (active). In addition, the growth with NCI-H522 lung was -33.4% (active); in the test with A549/ATCC NSCLC it was -9.24% (active); in the test with 786-0 renal it was -26.2% (active); with COLO 205 colon, -49.9% (active).
With `O=C(CN1CCN(c2cc3c(cc2F)c(=O)c(C(=O)O)cn3C2CC2)CC1)Nc1nc(-c2ccccc2)cs1`, the growth was 86.4% in the test on NCI-H23 lung; 77.3% in the test with NCI-H226 lung; 102% with NCI-H322M lung; 81.1% in the test on HOP-62 NSCLC; 73.3% with NCI-H460 lung; 70.8% with HOP-92 NSCLC. The growth was 75.5% with NCI-H522 lung, 65.2% with A549/ATCC NSCLC, 75.5% in the test on 786-0 renal and 93.3% in the test with COLO 205 colon.
Regarding `COc1cnc2c(c1)C(=O)c1c-2n(CCCN2CCN(C)CC2)c(=O)c2cc([N+](=O)[O-])ccc12`, the growth in the test with NCI-H23 lung was -46.4% (active); in the test with NCI-H226 lung it was 79.3%; in the test with NCI-H322M lung, -56.9% (active); in the test on HOP-62 NSCLC, -61.3% (active); with NCI-H460 lung it was -74.5% (active); with HOP-92 NSCLC it was -57.7% (active). The growth with NCI-H522 lung was -37.6% (active); in the test with A549/ATCC NSCLC, -78.9% (active); in the test with 786-0 renal, -87.1% (active); in the test on COLO 205 colon it was -5.87% (active).
